# Rows were chosen to be rich in hits. Some 12% of all compounds tested hit in one or more screens of this group.
# L3MBTL1 inh = qHTS Assay for the Inhibitors of L3MBTL1. Lethal(3)malignant brain tumor-like protein 1 (Homo sapiens), Q9Y468. AlphaScreen L3MBTL1–H3K9me1 peptide binding. Potency, µM (series often up to 57.1 µM), without a hit: top-dose activity, negative = inhibition, actives largely listed as inhibitors. 230,000 compounds, 0.66% hits; further: on the % scale 0 is the no-effect control and ±100 the full control effect; nearly all actives have a fitted effect of over 60% in size
#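 AlphaScreen proximity signal between nickel-chelate acceptor and streptavidin donor beads (final 10 ug/mL) reports binding of 50 nM L3MBTL1 to 75 nM biotin-H3 K9me1 peptide; complex incubated with compounds 30 min at room temperature; cefsulodin titration as control.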
# BAZ2B block = qHTS Assay for Inhibitors of BAZ2B | Bromodomain adjacent to zinc finger domain protein 2B (Homo sapiens), Q9UIF8 | AlphaScreen BAZ2B-H3K14Ac peptide displacement | Potency, µM (series often up to 114 µM), for inactives: at the top dose activity change, negative = inhibition, hits mostly inhibitors | 360,000 compounds, 4.4% hits | AID 504333, 2011; further: on the % scale 0 is the no-effect control and ±100 the full control effect; nearly all actives have a fitted effect of over 60% in size
#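 In this displacement format the biotinylated H3(5-23) peptide acetylated at Lys14 serves as ligand at 50 nM, with BAZ2B at 50 nM in PBS pH 7.4 containing 0.01% Tween-20. Donor and acceptor beads are 10 ug/mL final.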
# Sfp inh = qHTS Assay for Inhibitors of Bacillus subtilis Sfp phosphopantetheinyl transferase (PPTase); 4'-phosphopantetheinyl transferase ffp (Bacillus subtilis), Q9F4F7; Biochemical Sfp PPTase activity, qHTS; Potency, µM, for the others: largest response in the series, negative = inhibition, hits mostly inhibitors; 310,000 compounds, 3.5% hits; AID 1490, 2009;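 further: the enzyme is Sfp with the accession as filed and its product quenches rhodamine fluorescence; 0% = enzyme reaction without inhibitor and -100% = no enzyme wells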
#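 Fluorescence-quenching assay: 15 nM Sfp-PPTase preincubated 15 min at room temperature with compound, then 5 uM rhodamine-CoA and 12.5 uM BHQ-2-labelled YbbR peptide added. Fluorescence (ex 525/em 598 nm) read at start and after 30 min; difference gives rate.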
# G9a block = qHTS Assay for Inhibitors of Histone Lysine Methyltransferase G9a | Histone-lysine N-methyltransferase EHMT2 (Homo sapiens), Q96KQ7 | G9a H3K9 monomethylation, AlphaScreen, 2 h | Potency, µM (doses to about 102 µM), inactives show top-dose activity, negative = inhibition, actives largely listed as inhibitors | 350,000 compounds, 8.8% hits | AID 504332, 2011; further: on the % scale 0 is the no-effect control and ±100 the full control effect; nearly all actives have a fitted effect of over 75% in size
#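 AlphaScreen detection with an anti-monomethyl H3K9 antibody quantified product after a 2 h room-temperature reaction containing 500 nM biotinylated H3K9 peptide, 20 µM SAM and 20 nM enzyme, which had been preincubated 15 min with compound.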
# HP1b chromo inh = HTS for Inhibitors of HP1-beta Chromodomain Interactions with Methylated Histone Tails | Chromobox protein homolog 1 (Homo sapiens), P83916 | AlphaScreen HP1-beta / biotin-H3K9me3 peptide binding | Potency, µM (highest dose often 114 µM), without a hit: top-dose activity change, negative = inhibition, hits mostly inhibitors | 390,000 compounds, 0.56% hits; further: nearly all actives have a fitted effect of over 70% in size
#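 AlphaScreen: HP1-beta (50 nM) preformed 30 min with biotin-H3(1-18)K9me3 peptide (50 nM) in PBS pH 7.4, 0.01% Tween-20. Compound added for 30 min at RT, then streptavidin donor/nickel chelate acceptor beads (10 ug/mL) for 30 min.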
# JMJD2A Tudor inh = qHTS Assay for Inhibitors of JMJD2A-Tudor Domain; Lysine-specific demethylase 4A (Homo sapiens), O75164; AlphaScreen JMJD2A-Tudor / H3K4me3 peptide binding; Potency, µM (highest dose often 114 µM), for the others: top-dose activity change, negative = inhibition, most hits filed as inhibitors; 390,000 compounds, 4.4% hits; AID 504339, 2011; further: on the % scale 0 is the no-effect control and ±100 the full control effect; nearly all actives have a fitted effect of over 50% in size
# * = called active by the depositor; ? = inconclusive; nt = no result shown; ! = a repeat was not active; [ ] = remark or other dose. The call rests on the fitted dose curve; in most records, active means well fitted curve in the direction sought with a large enough effect; inconclusive means small, poorly fitted or top-dose-only effect, or another doubt; inactive means no such curve, though single readings can be large; an effect the other way counts as inactive or inconclusive. Potency means the concentration at half of the fitted maximal effect.
SMILES,L3MBTL1 inh,BAZ2B block,Sfp inh,G9a block,HP1b chromo inh,JMJD2A Tudor inh
CCN(Cc1ccncc1)C(=O)c1cccc(S(=O)(=O)N2CCCCC2)c1,-4%,nt,nt,nt,33%,-11%
Cc1cccc(Nc2nc(C)nc3c2oc2ccccc23)c1,nt,?,?,79µM*,28%,-15%
CCCCN1C(=O)C(=Nc2cccc3cnccc23)c2ccccc21,-2%,28µM*,7%,45µM*,?,?
Cn1ccnc1C(=O)c1cccc([N+](=O)[O-])c1,5%,7%,3%,-6%,37%,-1%
CCCCn1c(N)c(N(CC(C)C)C(=O)CN2C(=O)NC3(CCC(C(C)(C)CC)CC3)C2=O)c(=O)[nH]c1=O (stereo unspecified),nt,nt,nt,nt,30%,-14%
CCCCNCCOCCOc1ccc(C)cc1[N+](=O)[O-],2%,?,3%,18µM*,?,2.8µM*
CCOc1ccc(-n2c(SCC(=O)NC3CCCCC3)nc3c([nH]c4ccccc43)c2=O)cc1,nt,3%,nt,5%[59 µM],23%[57 µM],-5%
O=c1c2nc(Br)n([C@@H]3O[C@@H]4CO[P@@](O)(=S)O[C@H]4[C@H]3O)c2nc2[nH]c(-c3ccccc3)cn12,nt,nt,-1%,nt,nt,nt
Cc1ccc(N(CC(=O)N2CCCCCC2)S(C)(=O)=O)cc1Cl,5%[2.29 µM],7%,32%,15%[0.501 µM],27%,-13%
S=c1[nH]nc(CCc2ccccc2)n1-c1ccccc1,1%,2%,0%,1.4µM*,6%,11µM*
O=c1ccc(C(F)(F)F)cn1Cc1cc(=O)n2cc(Br)ccc2n1,?,79µM*,13%,4.5µM*,17%,-30%
C#CNC(=O)C1(CC=C)CCNCC1,2%,-2%,nt,-7%[2.33 µM],19%,-14%
CCOC(=O)c1[nH]c2ccccc2c1NC(=O)c1ccccc1OCC,nt,-11%,nt,-33%[59 µM],27%,-33%
CCCC(=O)Nc1nc(C)c(-c2csc(Nc3ccccc3C)n2)s1,-4%,?,20µM*,11µM*,-3%,?
O=C(Nc1nc2n(n1)C(c1ccc(Cl)cc1)C=C(c1ccccc1)N2)c1ccco1 (stereo unspecified),nt,-9%,nt,-31%[59 µM],21%,-15%
COc1ccc(N2CCN(CCCNC(=O)c3nnc(Cc4ccccc4Cl)o3)CC2)cc1,nt,35µM*,nt,13µM*,?,50µM*
CC1(C)Nc2ccc(O)cc2-c2c1ssc2=S,?,45µM*,45µM*,8.9µM*,50µM*,40µM*
COc1ccc(NS(=O)(=O)c2cc(NC(=O)C(CC(C)C)NC(N)=O)ccc2N2CCOCC2)cc1 (stereo unspecified),nt,nt,nt,nt,53%,-3%
O=C(Oc1cccnc1)c1ccc([N+](=O)[O-])cc1,-4%,?,-4%,10µM*,20%,-14%
CC(C)N(Cc1ccccc1)S(=O)(=O)c1ccc(N2CCCCS2(=O)=O)cc1,nt,-9%,nt,-1%[12.7 µM],41%,2%
Nc1ccc(NC(=O)CCN2CCOCC2)cc1,-4%,3%,4%,0%,4%,-13%
CCc1cc2c(CN(C)Cc3ccccc3F)cc(=O)oc2cc1O,nt,-5%,14%,50µM*,-6%,-25%
Clc1ccccc1C1CC(c2ccccc2)=Nc2ccccc2N1 (stereo unspecified),-25%,?,-18%,nt,19%,-4%
Cc1ccc(-c2noc(-c3ccccc3NC(=O)C3CC(=O)N(c4ccccc4C)C3)n2)cc1 (stereo unspecified),nt,-6%,nt,-35%[59 µM],48%,-13%
CCOC(=O)C(NS(=O)(=O)c1ccccc1)(C(F)(F)F)P(=O)(OCC(C)C)OCC(C)C (stereo unspecified),nt,2%,-1%,10µM*,13%,-16%
SMILES,L3MBTL1 inh,BAZ2B block,Sfp inh,G9a block,HP1b chromo inh,JMJD2A Tudor inh
Cc1ccc(-c2cc(-c3ccc(C)o3)nc(N)c2C#N)cc1,-4%,71µM*,13µM*,2µM*,?,32µM*
COC1=C(Br)C(=O)c2ncccc2C1=O,nt,nt,nt,nt,10µM*,6.3µM*
Cc1ccc(-c2nnc(Nc3ccc(F)cc3)c3ccccc23)cc1S(=O)(=O)NC(C)C,nt,2%,nt,5%[59 µM],39%,0%
CC(OC(=O)COc1ccccc1)C(=O)NC1CCCC1 (stereo unspecified),-7%,4%,nt,-5%[12.7 µM],39%,3%
COc1ccc(Nc2nc(Nc3ccc(OC)cc3OC)nc(N3CCOCC3)n2)c(OC)c1,nt,7.9µM*,nt,?,7%,?
Cc1n(CC(O)COC2CCCCC2)c2ccccc2[n+]1C (stereo unspecified),-3%,6%,7%,?,5%,79µM*
C=CCN(c1ccccc1OC)S(=O)(=O)c1cccc(C(=O)Nc2nnc(C3CC3)s2)c1,2%,-5%,nt,21%[59 µM],21%,-8%
O=S(=O)(NCCc1nnc2ccc(SCc3ccccc3Cl)nn12)c1ccccc1,nt,?,nt,-31%[59 µM],13%,-24%
Cc1cc(C)cc(NC(=O)CCc2c(C)nc3c(c2C)c(=O)n(C)c(=O)n3C)c1,nt,-10%,nt,-12%[59 µM],62%,-5%
CCCCN1C(=O)C(C(=O)OCC)CC2=C1CCCC2=O (stereo unspecified),nt,nt,nt,nt,40%,-7%
CCCCNC(=O)N1CCN(c2ccccc2OC)CC1,0%,0%,17%,8%,33%,-5%
CCOC(=O)N1CCN(CC(=O)c2ccc(O)cc2O)CC1,nt,?,-7%,?,20%,-12%
CC(=O)c1sc(NCc2ccccc2)nc1C,nt,?,-4%,71µM*,16%,-17%
C/C(=N\NC(=O)c1ccccc1)c1ccc(N2CCOCC2)cc1,nt,6%,-14%,15%[59 µM],14%,-17%
COC(=O)C(CCSC)NC(=O)c1cc2c(n(-c3ccc(C)cc3)c1=O)CCCC2=O (stereo unspecified),?,50µM*,4%,0.56µM*,27%[57 µM],-9%
CC1CC=CC2C1C(=O)N(Cc1ccccc1)C2c1ccc(-c2ccoc2)cc1F (stereo unspecified),nt,nt,-26%,nt,34%,-23%

# High-throughput results (PubChem)
